Results filed as inconclusive are left out. A call without a number means that no potency is given here. Active and inactive are the calls of the source. Calls follow the shape of the dose curve; as a rule, active = well fitted cell-killing curve with a large enough effect in the repeat runs; inconclusive = weak or mixed curves, or effect the other way; inactive = no such curve, though single readings can be large or run the other way.
Test: qHTS assay to identify small molecule agonists of the RXR signaling pathway - cell viability counter screen (AID 1159529); also: nearly all actives have a fitted effect of over 50% in size
Conditions: RXR-alpha-bla HEK293T viability, CellTiter-Glo, 16 h; series mostly up to 76.8 µM
Source text: National Center for Advancing Translational Sciences [NCATS]
NIH Chemical Genomics Center [NCGC]
U.S. Environmental Protection Agency [EPA]
National Institutes of Environmental Health Sciences [NIEHS]
National Toxicology Program [NTP]
U.S. Food and Drug Administration [FDA]
The Retinoid X receptor (RXR), a nuclear hormone receptor expressed in liver, spleen, placenta, epidermis, central nervous system. These receptors are able to form homo and heterodimers with other nuclear receptors and due to this heterodimerizing ability, RXR functions as master regulators producing diverse physiological effects. Three subtypes of RXR exist; alpha, beta and gamma. Retinoid X receptor alpha (RXR-alpha) has potential roles in metabolic signaling pathways, skin alopecia, dermal cysts, cardiac development, insulin sensitization etc. Therefore screening environmental chemicals on RXR-alpha signaling can be used for the studies focused on such therapeutic applications. For quantification of RXR-alpha ligands signaling, GeneBLAzer RXR alpha-UAS-bla HEK 293T (Life Technologies, Carlsbad, CA) cells containing a beta-lactamase reporter-gene under control of Retinoid X receptor-alpha response element were used to screen Tox21 10K library. The cytotoxicity of the Tox21 compound library against the RXR-alpha HEK 293T cell line was tested in parallel by measuring cell viability using CellTiter-Glo assay (Promega Corporation, Madison, WI) in the same wells.
Tox21 Assay Protocol Summary:
RXR-alpha HEK 293T cells were dispensed at 2,000 cells/6 uL of assay medium containing 2% charcoal-stripped FBS using a Multidrop Combi (ThermoFisher Scientific, Waltham, MA) dispenser. The assay was performed in black wall/clear-bottom 1536-well plates (Greiner Bio-One North America Inc. Monroe, NC). Tetraoctyl ammonium bromide was used as a positive control in the cytotoxicity screen. After the assay plates were incubated at 37 C and 5% CO2 for 5 hr, 23 nL of compounds dissolved in DMSO, positive control or DMSO only were transferred to the assay plate by a Pintool station (Kalypsys, San Diego, CA). The assay plates were incubated at 37 C and 5% CO2 for 16 hr. One uL of LiveBLAzer B/G FRET substrate (Life Technologies) was added using a Flying Reagent Dispenser (FRD) (Aurora Discovery, San Diego, CA) and the plates were incubated at room temperature for 2 hr. Fluorescence intensity (405 nm excitation, 460/530 nm emission) was measured using an Envision plate reader (PerkinElmer, Shelton, CT). For cytotoxicity, 4 uL/well of CellTiter-Glo reagent was added into the assay plates using an FRD. After 30 min incubation at room temperature, the luminescence intensity was measured using a ViewLux plate reader (PerkinElmer).
Potency is read from the fitted curve at half-maximal effect.

Row | Structure (SMILES) | Potency | activity change, negative = cytotoxicity
1 | CC1=CC(C)C(C=O)C(C)C1 (stereo not given) | inactive | –
2 | CCCC(C)C(=O)O (stereo not given) | 18.7 µM (active) | –
3 | NC(=O)c1ncn([C@@H]2O[C@H](CO)[C@@H](O)[C@H]2O)c1O | inactive | –
4 | NS(=O)(=O)c1cc2c(cc1Cl)NC(CSCc1ccccc1)=NS2(=O)=O | inactive | –
5 | CNC(=O)c1c(I)c(NC(=O)CCCCC(=O)Nc2c(I)c(C(=O)O)c(I)c(C(=O)NC)c2I)c(I)c(C(=O)O)c1I | inactive | –
6 | N[C@@H](CS)C(=O)O | inactive | –
7 | CCO[Si](C)(OCC)OCC | inactive | –
8 | NC(=S)Nc1cccc2ccccc12 | – | -0.564% [at 6.97 µM] (inactive)
9 | O=C(O)C(O)[C@H](O)[C@@H](O)[C@H](O)[C@H](O)CO (stereo not given in full) | 49.5 µM (active) | –
10 | CC(C)=CC(=O)O | inactive | –
11 | Cc1c(F)cc2c(=O)c(C(=O)O)cn3c2c1CCC3C (stereo not given) | inactive | –
12 | CO[Si](CCCNCCC[Si](OC)(OC)OC)(OC)OC | inactive | –
13 | C=CCn1c(=O)n([C@@H]2O[C@H](CO)[C@@H](O)[C@H]2O)c2nc(N)[nH]c(=O)c21 | inactive | –
14 | CC(C)c1ccc2oc3nc(N)c(C(=O)O)cc3c(=O)c2c1 | inactive | –
15 | COc1cccc(OC)c1 | inactive | –
16 | CCCCCN(CCCCC)C(=O)C(CCC(=O)O)NC(=O)c1ccc(Cl)c(Cl)c1 (stereo not given) | inactive | –
17 | CCCCCCCCCCCCCCC | inactive | –
18 | NC(CS)C(=O)O (stereo not given) | inactive | –
19 | CCCCC=O | inactive | –
20 | OC/C=C/c1ccccc1 | inactive | –

Row | Structure (SMILES) | Potency | activity change, negative = cytotoxicity
21 | CC(C=O)Cc1ccc(C(C)C)cc1 (stereo not given) | inactive | –
22 | N#CCN(CC#N)CCN(CC#N)CC#N | inactive | –
23 | CC(C)c1cccc(O)c1 | inactive | –
24 | O=C1C(CCS(=O)c2ccccc2)C(=O)N(c2ccccc2)N1c1ccccc1 (stereo not given) | inactive | –
25 | CC(=O)CCc1ccc(O)cc1 | inactive | –
26 | FC(F)(F)C(F)(F)C(F)(F)C(F)(F)C(F)(F)C(F)(F)C(F)(F)C(F)(F)C(F)(F)C(F)(F)F | – | 1.03% [at 6.97 µM] (inactive)
27 | CC(C)(O)C(=O)c1ccc(OCCO)cc1 | inactive | –
28 | CCCCOCC(C)OCC(C)O (stereo not given) | inactive | –
29 | CC/C=C\C#N | inactive | –
30 | COc1ccc2cc(C=O)ccc2c1 | inactive | –
31 | O=[N+]([O-])c1ccc(CCO)cc1 | inactive | –
32 | [O-][N+](=Nc1ccccc1)c1ccccc1 | inactive | –
33 | O=C(O)c1ccccc1S | inactive | –
34 | CC(C)[C@H](N)C(=O)OCCOCn1cnc2c(=O)[nH]c(N)nc21 | inactive | –
35 | CCCCCCC(CCCCCCCCCCC(=O)OCC(COC(C)=O)OC(C)=O)OC(C)=O (stereo not given) | inactive | –
36 | CCCCCCOC(=O)c1ccccc1O | inactive | –
37 | CN(C)CCOC(c1ccc(Cl)cc1)c1ccccn1 (stereo not given) | inactive | –
38 | C=C(C)C1CC=C(C)C(O)C1 (stereo not given) | inactive | –
39 | Oc1ccc2c(c1)OC[C@@H](N1CCC(O)(c3ccc(F)cc3)CC1)[C@H]2O | inactive | –
40 | COC(=O)CCCC(=O)O | inactive | –
